# The campaign covered roughly 340,000 compounds. About 8,500 (2.5%) were called active.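 How the source made its calls: active means melting temperature shift of at least 10% of the positive control shift, at one fixed dose; inactive means the rest.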 The full list was thinned out, with actives kept by preference.
# System: Glutamate receptor ionotropic, NMDA 3A (GRIN3A) ligand-binding domain
# Experiment: NR3A LBD thermal stabilization by compounds – biophysical, differential scanning fluorimetry, uHTS, primary screen (AID 1259313)
# Conditions: at 25 µM, active compounds read high, 0% = protein alone, 100% = glycine-bound protein
row,SMILES,Tm shift relative to glycine control
1,COc1cccc(C=CC(=O)C=CC=Cc2ccccc2)c1,-1.98% (inactive)
2,Oc1ccc(/C=N/Nc2ccc(C(F)(F)F)cn2)cc1O,21.1% (active)
3,CCOC(=O)c1nn(-c2ccccc2F)c2nc(Nc3ccccc3)cc(=O)n12,0.55% (inactive)
4,CCC12CN3CC(CC)(CN(C1)C31C(=O)N(C)c3ccc(C)cc31)C2=O (stereo unspecified),0% (inactive)
5,Cc1csc(NC(=S)Nc2cccc(Cl)c2)n1,16.9% (active)
6,COc1ccccc1NC(=O)Nc1nc(CC(=O)Nc2ccccc2F)cs1,27.7% (active)
7,CCC(C(=O)OCC(=O)Nc1ccccc1-c1ccccc1)c1ccccc1 (stereo unspecified),-2.7% (inactive)
8,COc1ccc(CCNC(=O)COC(=O)c2cc(=O)c3ccccc3o2)cc1,-0.35% (inactive)
9,CN1C(=O)C(CC(N)=O)N(NC(=O)c2ccc(Cl)cc2)C1=S (stereo unspecified),-3.25% (inactive)
10,CC(C)c1cc(NCc2ccccn2)n2c(nc3ccccc32)c1C#N,1.69% (inactive)
11,CN(C)CCCn1c(SCc2ccc(Cl)cc2)nnc1-c1ccncc1,-5.52% (inactive)
12,COc1ccc(NS(=O)(=O)c2cc(C(=O)Nc3ccccc3C(=O)O)ccc2C)cc1,1.75% (inactive)
13,Cc1ccc(OCC(=O)Nc2ccc(C(=O)O)cc2NC(=O)COc2ccc(C)c(C)c2)cc1C,-0.84% (inactive)
14,CC12CCC(C(=O)N(c3cccc(Cl)c3)C1=O)C2(C)C (stereo unspecified),18.6% (active)
15,COc1cc(C(=O)N2C(=O)c3cccc(N)c3C2=O)cc(OC)c1OC,-1.08% (inactive)
16,COc1cccc(/C=C2\Sc3ccc(C(=O)NCC4CCCO4)cc3N(C)C2=O)c1 (stereo unspecified),-11.6% (inactive)
17,COc1cc(/C=C2/C(=O)ON=C2C)ccc1OCc1cccc(F)c1,-26.4% (inactive)
18,CCOC(=O)C1CCN(CC(=O)Nc2ccc(OC)c(S(=O)(=O)N3CCCCC3)c2)CC1,0.25% (inactive)
19,CSc1cccc(NC(=O)CSc2ccccc2)c1,-11.8% (inactive)
20,COc1cc(/C=C/C(=O)OCC(=O)NCCCc2ccccc2)ccc1O,-3.57% (inactive)
21,NS(=O)(=O)c1ccc(CCNC(=O)CCCn2c(SCC(=O)N3CCCC3)nc3ccsc3c2=O)cc1,-0.96% (inactive)
22,C#CCOCCOCCOCCNc1nc(N2CCN(C(=O)C([C@@H](C)CC)n3cc(C(N)COC(=O)C(F)(F)F)nn3)CC2)nc(N2CCN(C(=O)[C@H](CCCCN)n3cc(C(N)CC(C)C)nn3)CC2)n1 (stereo partly specified),3.3% (inactive)
23,CCO[C@@H]1OC(C(N)=O)=C[C@H](c2ccc(Br)cc2)[C@H]1CCCO,2.58% (inactive)
24,COc1ccc(Cl)cc1NS(=O)(=O)c1cccc(C(=O)NC2CCC(O)CC2)c1 (stereo unspecified),0.97% (inactive)
25,Cc1cc(C)c(C#N)c(SCS(=O)c2ccc(C(C)(C)C)cc2)n1 (stereo unspecified),1.37% (inactive)
26,O=[N+]([O-])c1ccc(C=NN=Cc2ccc([N+](=O)[O-])cc2)cc1,12.6% (active)

# Reference: PubChem BioAssay AID1259313 (Sanford-Burnham Center for Chemical Genomics, 2017)
